Measurements: PubChem BioAssay (EPA / NIEHS)
Inconclusive results are not listed. The source made the active and inactive calls. How the source made its calls: active means hit-call score of the fitted dose curve at least 0.9, where 1 is the maximum; inconclusive means response in the unintended direction; inactive means score below 0.9.

Each molecule was assayed against Peroxisome proliferator-activated receptor gamma (Homo sapiens) (UniProt P37231) (assay: ATG_PPARg_TRANS: Attagene TRANS-FACTORIAL HepG2 Assay for human Peroxisome Proliferator-activated Receptor-gamma (PPARg) (AID 2283007)).
Protocol: ATG_TRANS is a cell-based, multiplexed-readout assay that uses HepG2, a human liver cell line, with measurements taken at 24 hours after chemical dosing in a 24-well plate.ATG_PPARg_TRANS is one of 30 assay component(s) measured or calculated from the ATG_TRANS assay. It is designed to make measurements of mRNA induction, a form of inducible reporter, as detected with fluorescence intensity signals by Reverse transcription polymerase chain reaction (RT-PCR) and Capillary electrophoresis technology.Data from the assay component ATG_PPARg_TRANS was analyzed into 1 assay endpoint. This assay endpoint, ATG_PPARg_TRANS, was analyzed in the positive analysis fitting direction relative to DMSO as the negative control and baseline of activity. Using a type of inducible reporter, measures of mRNA for gain-of-signal activity can be used to understand the reporter gene at the transcription factor-level as they relate to the gene PPARG. Furthermore, this assay endpoint can be referred to as a primary readout, because this assay has produced multiple assay endpoints where this one serves a reporter gene function. To generalize the intended target to other relatable targets, this assay endpoint is annotated to the nuclear receptor intended target family, where the subfamily is non-steroidal.
Human liver HepG2 cells are transiently transfected with multiple reporter transcription units (MRTUs) in 6-well plates using FuGene 6 reagent (Roche; 3 ml FuGene/1 mg DNA). The MRTU constructs are regulated by a cis-regulating element (promoter). […] A major difference between the CIS and TRANS system is that in CIS activities of endogenous TFs are measured, whereas the TRANS assay evaluates changes in activities of exogenous, chimeric NR-Gal4 proteins. […] At the end of 24 hour incubation, total RNA was isolated using TriZol reagent (Invitrogen). The isolated RNA is then reverse-transcribed using oligo(dT) primer and Mo-MLV reverse transcriptase (Invitrogen) with DNAse I (Ambion) treatment for 30 min. The one-tenth of the produced cDNA was amplified by PCR using Taq DNA polymerase (Invitrogen) and two reporter sequence-specific primers. The PCR products were fluorescently labeled by primer extension with 6-arboxyfluorescein (6-FAM) 5'-labeled reporter sequence-specific primer (2 min at 95 C, 20 s at 68 C and 10 min at 72 C) and these products were digested with 5U of HpaI (New England Biolabs) for 2h at 37 C. The fragments were purified using Qiaquick PCR columns (Qiagen), analyzed on an ABI 3130xL genetic analyzer (Applied Biosystems) with peak positions identified by using a set of X-rhodamine (ROX)-labeled MapMarker1000 molecular weight standards (BioVentures). The raw capillary electrophoresis data was processed using Attagraph software (Attagene).

Sequence of Peroxisome proliferator-activated receptor gamma (Homo sapiens) (P37231 whole entry, looked up): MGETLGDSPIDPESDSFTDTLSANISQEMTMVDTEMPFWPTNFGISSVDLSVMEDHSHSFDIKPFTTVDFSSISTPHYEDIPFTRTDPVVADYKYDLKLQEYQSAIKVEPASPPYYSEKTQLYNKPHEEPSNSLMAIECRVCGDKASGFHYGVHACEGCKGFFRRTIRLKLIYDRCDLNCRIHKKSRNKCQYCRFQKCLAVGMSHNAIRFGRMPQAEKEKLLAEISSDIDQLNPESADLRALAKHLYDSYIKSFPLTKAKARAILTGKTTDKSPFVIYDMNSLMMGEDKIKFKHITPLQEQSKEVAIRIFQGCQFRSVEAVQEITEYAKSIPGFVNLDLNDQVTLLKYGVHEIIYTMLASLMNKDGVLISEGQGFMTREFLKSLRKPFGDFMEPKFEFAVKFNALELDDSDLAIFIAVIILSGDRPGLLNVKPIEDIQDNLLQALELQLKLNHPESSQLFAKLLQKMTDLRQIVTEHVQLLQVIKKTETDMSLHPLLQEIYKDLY

Compound | outcome | AC50
C=C(C)C(=O)O | inactive | –
Cc1ccc(C(C)C)cc1O | inactive | –
CCCC/C=C\CCCCCCCCCC=O | inactive | –
COCCCOc1ccnc(CS(=O)c2nc3ccccc3[nH]2)c1C (stereo not given) | – | 31.3 µM (active)
Cc1ccc2ccccc2n1 | inactive | –
CCCOCC(C)O (stereo not given) | inactive | –
CNC(=O)Oc1ccc2c(c1)[C@]1(C)CCN(C)[C@@H]1N2C | inactive | –
Cc1cccc(Nc2ccccc2C(=O)O)c1C | – | 12.6 µM (active)
CCC(=O)OCCC(C)CCC=C(C)C (stereo not given) | inactive | –
COc1ccnc(CS(=O)c2nc3cc(OC(F)F)ccc3[nH]2)c1OC (stereo not given) | inactive | –
CCCCC/C=C/C=C/C=O | – | 9.8 µM (active)
CCCC(=O)OCCC(C)CCC=C(C)C (stereo not given) | – | 31 µM (active)
CCCCCC(CO)CCC (stereo not given) | inactive | –
OCCCCCO | inactive | –
Cc1ccc2n[nH]nc2c1 | inactive | –
CC(=O)c1c(C)cc(C(C)(C)C)cc1C | inactive | –
CCCCc1ccc(N)cc1 | inactive | –
CCOC(=O)c1ccccc1OC | inactive | –
CCn1c2ccccc2c2cc(N)ccc21 | – | 22.9 µM (active)
CC(C)Oc1ccccc1O | inactive | –

Compound | outcome | AC50
COc1ccc(NC(=O)CC(C)=O)cc1 | inactive | –
CCCCCCCCCCCCSC | inactive | –
CC(C)OP(=O)(CP(=O)(OC(C)C)OC(C)C)OC(C)C | inactive | –
C=C(C)[C@@H]1CCC2=CC(=O)C[C@@H](C)[C@]2(C)C1 | inactive | –
C=CC(=O)OCCn1c(=O)n(CCOC(=O)C=C)c(=O)n(CCOC(=O)C=C)c1=O | – | 8.83 µM (active)
CC(C)C1CCC(O)CC1 (stereo not given) | inactive | –
CSc1nnc(C(C)(C)C)c(=O)[nH]1 | inactive | –
C=CC(=O)OCC(O)COc1ccccc1 (stereo not given) | – | 3.66 µM (active)
CCN(CC)c1ccc2c(-c3ccccc3C(=O)O)c3ccc(=[N+](CC)CC)cc-3oc2c1 | – | 30.4 µM (active)
COc1cc2ncnc(Nc3cccc(Cl)c3)c2cc1OC | inactive | –
COc1ccc(OC)c(OC)c1 | inactive | –
C=C(C)C(=O)Nc1ccc(Cl)c(Cl)c1 | – | 18.4 µM (active)
Nc1cc(Cl)c(O)c(Cl)c1 | – | 30 µM (active)
Cc1ccc(Nc2ccc(O)c3c2C(=O)c2ccccc2C3=O)cc1 | inactive | –
CCCCC(CC)COC(=O)/C=C\C(=O)OCC(CC)CCCC (stereo not given) | – | 4.7 µM (active)
CC(C)(Oc1ccc(CCNC(=O)c2ccc(Cl)cc2)cc1)C(=O)O | – | 27.6 µM (active)
CCCC(C)C=O (stereo not given) | inactive | –
CN1Cc2c(N)cccc2C(c2ccccc2)C1 (stereo not given) | inactive | –
CCCCCNCCCCC | inactive | –
CCCCCCCCCCCCN(CCCCCCCCCCCC)CCCCCCCCCCCC | inactive | –
